Screening results from PubChem BioAssay.
Rows were chosen to be rich in hits. Some 0.86% of all compounds tested hit in one or more screens of this group.
AMA1 RON2 block – disrupts binding of P. falciparum AMA1 to RON2; AlphaScreen AMA1-biotinylated RON2 peptide binding; Potency, µM (highest dose often 58.2 µM), most hits filed as inhibitors; 360,000 tested, 0.2% active; further: nearly all actives have a fitted effect of over 45% in size
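AMA1 (3D7) with his tag at 25 nM final met compounds first, then biotinylated RON2 peptide at 25 nM; detection used donor plus acceptor beads, 10 µg/mL apiece, read by AlphaScreen after 30 min at room temperature.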
AmpC inh detg – AmpC beta-lactamase inhibition with detergent present; P00811; AmpC hydrolysis of nitrocefin, absorbance 480 nm, 0.01% Triton; Potency, µM (doses to about 114 µM), usual class: inhibitors; 370,000 tested, 0.041% active; AID 485294; further: nearly all actives have a fitted effect of over 25% in size
Target sequence (P00811 whole entry, looked up): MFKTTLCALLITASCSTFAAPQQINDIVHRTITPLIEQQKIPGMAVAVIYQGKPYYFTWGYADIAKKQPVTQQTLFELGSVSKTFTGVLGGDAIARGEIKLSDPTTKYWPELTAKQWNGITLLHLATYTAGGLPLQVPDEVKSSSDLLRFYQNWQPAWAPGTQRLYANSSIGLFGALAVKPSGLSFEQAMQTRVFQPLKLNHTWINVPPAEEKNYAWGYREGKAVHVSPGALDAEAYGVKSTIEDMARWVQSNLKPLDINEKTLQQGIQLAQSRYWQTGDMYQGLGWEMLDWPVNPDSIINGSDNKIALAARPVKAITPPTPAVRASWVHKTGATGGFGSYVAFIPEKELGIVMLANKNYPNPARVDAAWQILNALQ
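AmpC (5.3 nM in the dispensed reagent) in 20 mM phosphate pH 7.0 with 0.01% (detergent screen) or 0.0001% Triton X-100 was preincubated with compounds for 15 min at room temperature. Nitrocefin was then added from an 800 uM solution, and hydrolysis was followed at 480 nm.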
AmpC inh no detg – blocks E. coli AmpC beta-lactamase in detergent-free assay; AmpC nitrocefin hydrolysis, absorbance 480 nm, 0.0001% Triton; 330,000 tested, 0.52% active; Potency, µM (top dose mostly 57.1 µM), hits mostly inhibitors; further: nearly all actives have a fitted effect of over 20% in size
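20 mM phosphate pH 7.0 + 0.01% (detergent screen) or 0.0001% Triton X-100; 5.3 nM AmpC reagent; cpd preinc 15 min RT; nitrocefin (800 uM stock) to start; A480 q20 s × 4 min; Activity was normalised to no-enzyme and no-compound control wells.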
NS1 inh – blocks influenza NS1 protein function; Potency, µM (highest dose often 46.1 µM); 270,000 tested, 0.4% active; AID 2326; calls by dose curve; further: actives are rising curves; nearly all actives have a fitted effect of over 50% in size
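Recovery from NS1-induced slow growth read by OD600 in budding yeast switched to galactose assay medium (pH 6.0, -URA) at 1:100 dilution. Compound 23 nl per well; the matching strain lacking NS1 serves as control.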
Flu NS1 inh – validation of influenza NS1 protein function inhibitors. shares compounds with NS1 inh. influenza NS1 function cell assay, 15-point titration. activity change, negative = inhibition, % at 32.9 µM. 1,400 tested, under 10 active; calls by dose curve
PR8 titer – influenza NS1 inhibitors: inhibition of influenza A/PR/8/34 replication; MDCK infected influenza A/PR/8/34, virus titer TCID50; stronger effect = lower value; 95 tested, 30% active; virus titer (log TCID50), log10 TCID50 at 5 µM; shares compounds with NS1 inh; AID 504647; call rule not given here
A number is an active result; . = inactive; ? = inconclusive; / = no result given; [ ] = another dose, or the depositor's remark. Unless noted, the call rests on the fitted dose curve; in most records, active means well fitted curve in the direction sought with a large enough effect; inconclusive means small, poorly fitted or top-dose-only effect, or another doubt; inactive means no such curve, though single readings can be large; an effect the other way counts as inactive or inconclusive.

SMILES	AMA1 RON2 block	AmpC inh detg	AmpC inh no detg	NS1 inh	Flu NS1 inh	others
Cc1ccc(C(=O)N2CCN(C3c4cccc5cccc(c45)C3NS(=O)(=O)c3ccccc3)CC2)cc1 (stereo not given)	.	.	.	11µM	.
COc1ccc(-c2nnc(SC(C(=O)c3c[nH]c4ccccc34)c3ccccc3)n2N)cc1OC (stereo not given)	.	.	.	20µM	?
Cc1nc(CN(C)Cc2nc(Cc3ccccc3Cl)no2)cs1	.	.	.	.	/
Oc1ccc(/C=N/Nc2ncnc3c2ncn3Cc2ccccc2)cc1O	.[2.32 µM]	?	.	14µM	.
Oc1c(C(c2ccccc2)N2CCCCC2)sc2ncnn12 (stereo not given)	.	.	.	?	.
Cc1ccccc1Cn1ccc(=NCc2ccccc2)cc1	.	.	.	.	/
COc1ccc2nc(C(F)(F)C(F)(F)F)c(C#N)c(N)c2c1	.	.	.	7.9µM	.
C/C(CC(=O)N(C(C)C)C(C)C)=N\NC(=O)COc1ccc(Br)cc1Br	.	.	.	11µM	?
NC(=O)C1CCN(C(=O)C23CC4CC(CC(C4)C2)C3)CC1	.	?	.	?	.
COc1ccc([C@H]2[C@H](C(=O)C(C)(C)C)N3N=Cc4ccccc4C3C23C(=O)OC(C)(C)OC3=O)cc1 (stereo not given in full)	.	.	.	.	/
O=C(c1ccc2c(c1)OCO2)[C@@H]1[C@@H]2C(=O)N(C3CCCCC3)C(=O)[C@@H]2C2c3ccccc3C=CN21 (stereo not given in full)	.	.	.	13µM	.	PR8 titer=.
COc1ccc(C2CC(c3ccccc3)=NN2C(=O)COC(=O)c2cc(S(=O)(=O)N3CCOCC3)ccc2Cl)cc1 (stereo not given)	.	?	.	10µM	.
CC(C)(C)c1nnc(N/N=C/c2ccccc2)n(N)c1=O	.	.	.	?	?
CN(Cc1ccccc1)C(=O)C(=O)Nc1ccc2nc3n(c(=O)c2c1)CCCCC3	/	.	/	/	/
O=S(=O)(c1ccccc1Br)N(Cc1ccccc1)CC(O)COCc1ccccc1 (stereo not given)	.	/	.	/	/
Cn1cc(S(=O)(=O)N2CCN(c3cccc(Cl)c3)CC2)c(=O)n(C)c1=O	.	.	.	.	/
Fc1ccc2c(c1)nnn2C1CCN(Cc2nnnn2CCc2ccccc2)CC1	.	.	.	.	/
CCCCCCCn1c2c(c(=N)c3ccccc31)CCC2	.	.	.	.	/
Nc1c(C(=O)NCc2ccco2)sc2nc(N3CCOCC3)c3c(c12)CCCC3	.	.	.	25.1µM	.
COc1cc(NC(=O)COC(=O)c2cc(S(=O)(=O)N3CCCCC3)ccc2Cl)c(C)cc1[N+](=O)[O-]	.	.	.	14.1µM	.	PR8 titer=.
CN(C)c1ccc(NC(=O)Cn2cc3c(n2)CCCC3)cc1	?	?	.	10µM	.
O=C(Cn1nc(Cc2cccnc2)c2ccccc2c1=O)Nc1ccc(F)c(Cl)c1	/	.	/	/	/
COCCNC(=O)c1ccc(CS(=O)(=O)c2c(Cl)cccc2Cl)o1	.	.	.	.	/
CCOC(=O)N1CCN(S(=O)(=O)N2CCCC(C(=O)NCCCN3CC(C)CC(C)C3)C2)CC1 (stereo not given)	.	?	.	?	.	PR8 titer=6
O=C(N1CCCCC1)C12CC3CC(CC(C3)C1)C2	.	.	.	.	/
SMILES	AMA1 RON2 block	AmpC inh detg	AmpC inh no detg	NS1 inh	Flu NS1 inh	others
O=C(OCCN=C1NS(=O)(=O)c2ccccc21)c1ccccc1	.	.	.	.	/
CCC(COC)NC(=O)c1ccc(OC)c(OC2CCN(C(C)=O)CC2)c1 (stereo not given)	.	.	.	.	/
CCOC(=O)N1CCN(CC(=O)Nc2nccs2)CC1	.	/	/	/	/
CCOC(CNC(=O)c1cc(C)nn1-c1ccccc1)OCC	.	.	.	.	/
CC(C)C[C@H](NC(=O)c1[nH]cnc1C(=O)N[C@H](C)c1ccccc1)C(=O)OC(C)(C)C	.	.	.	.	/
CC1CCc2nc3ccc(S(=O)(=O)N4CCC(C(=O)NC5CCCC5)CC4)cc3c(C(=O)O)c2C1 (stereo not given)	.	?	.	.	/
COc1ccccc1NC(=O)CCN1C(=O)C2C3CCC(C3)C2C1=O (stereo not given)	.	.	.	.	/
COc1cc(/C=C/C(=O)Nc2nnc(CC(C)(C)C)s2)cc(OC)c1OC	.	.	.	.	/
COc1ccc(Br)c(/C=N/NC(=O)COc2ccc(-c3ccccc3)cc2)c1	.	.	/	?	.
O=C(CN(C(=O)CCC(=O)Nc1nccs1)c1cccc(F)c1)NCCc1ccccc1	.	?	.	.	/
CCOC(=O)C1CCCN(C(=O)CSc2ccccc2)C1 (stereo not given)	.	?	.	.	/
CN(Cc1ccccc1)c1nc2c(c(=O)[nH]c(=O)n2C)n1Cc1ccccc1	.	?	.	.	/
COc1ccc(NC(=O)Cn2cc(C(=O)C3CC3)c3ccccc32)cc1	.	.	.	.	/
COC(=O)c1cc(NC(=O)C2(S(=O)(=O)c3ccc(Cl)cc3)CC2)cc(C(=O)OC)c1	.	.	.	11µM	.
CC(C)C[C@H](NC(=O)c1[nH]cnc1C(=O)N[C@@H](C)C(=O)OCc1ccccc1)C(=O)OC(C)(C)C	.	.	.	13µM	.
CCN(CC)C(=O)CSc1nnc(-c2ccccc2)n1N	.	.	.	6.3µM	.
Cc1cccc(NC(=O)CSCc2nc3c(nnn3Cc3ccc(F)cc3)c(=O)[nH]2)c1C	.	?	.	.	/
O=C(c1cccc(C(F)(F)F)c1)N1CCN(CCc2ccccc2)CC1	.	.	.	.	/
Cc1ccc(/C=C2\SC(N3CCN(C(c4ccccc4)c4ccccc4)CC3)=NC2=O)o1	?	.	.	11.2µM	?
COc1ccc(CCNC(=O)Cn2ccc3cc(S(=O)(=O)N4CCCC4)ccc32)cc1OC	.	.	.	2.5µM	.
COc1ccc2c(c1)Cc1sc(NC(=O)c3ccc(Cl)cc3)nc1-2	/	.	/	/	/
Cc1nc2nc(CSc3nnc(C)s3)cc(=O)n2[nH]1	.	.	.	7.94µM	.
COCCn1nnnc1C(c1ccccc1)N1CCN(Cc2ccc3c(c2)OCO3)CC1 (stereo not given)	.	?	.	4.47µM	.
CC(C)CCNC(=O)NC(=O)CSc1nnc2ccccn12	.	.	.	4.5µM	.
CCCS(=O)(=O)N1CCCC(C(=O)c2ccccc2OC)C1 (stereo not given)	.	.	.	.	/
Fc1ccc(Cn2nnnc2CN2CCC(n3nnc4cc(C(F)(F)F)ccc43)CC2)cc1	.	.	.	5.01µM	?
O=C(OCCN=C1NS(=O)(=O)c2ccccc21)c1cccnc1	.	.	.	?	.
CC1(c2ccc3ccccc3c2)NC(=O)N(CC(=O)Nc2cccc(S(=O)(=O)N3CCOCC3)c2)C1=O (stereo not given)	.	.	.	10µM	.	PR8 titer=.
